# Assay outcomes as filed in PubChem BioAssay.
# Shown are actives, neighbours in structure and some others; about 1.6% of the full set was active somewhere.
# NALP3 yeast inh = blocks the NALP3 inflammasome reconstituted in yeast; 330,000 tested, 0.39% active; inhibition, % at 10 µM; Yeast reconstituted NLRP3/ASC/caspase-1, beta-gal luminescence, 24 h; AID 2825;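 active means inhibition of 50% or more; inactive means inhibition below 50%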;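 further: plate controls were induced DMSO wells for no effect and uninduced yeast grown without galactose for full effect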
# Rce1 inhib = yeast Ras-converting enzyme inhibition. Q03530. yeast membranes, quenched prenylated peptide cleavage fluorescence. calls only. 290,000 tested, 0.27% active. AID 2563;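 active means fall in fluorescence gain of 50% or more versus controls, with final raw signal at or below 3038400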;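 further: plate controls were neutral control wells for no effect and wells lacking membranes for full effect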
# Target sequence (Q03530 whole entry, looked up): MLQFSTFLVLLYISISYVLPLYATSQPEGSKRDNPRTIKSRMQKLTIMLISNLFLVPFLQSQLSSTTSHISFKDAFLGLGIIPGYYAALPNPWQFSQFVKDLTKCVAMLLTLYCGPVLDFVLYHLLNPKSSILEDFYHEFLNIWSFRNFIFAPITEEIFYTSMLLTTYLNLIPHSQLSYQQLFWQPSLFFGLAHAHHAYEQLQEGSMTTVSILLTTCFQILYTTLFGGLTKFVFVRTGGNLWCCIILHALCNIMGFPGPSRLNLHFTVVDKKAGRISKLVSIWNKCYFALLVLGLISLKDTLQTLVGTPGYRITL
# NALP1 inh = inhibitors of NALP1 inflammasome in yeast | S. cerevisiae NALP1/ASC/caspase-1 growth, X-gal OD620, 72 h | inhibition, % at 10 µM | 280,000 tested, 0.61% active; in the data active means inhibition mostly above about 24%, no sharp cut-off; inactive means mostly below about 32%
# V-ATPase pH = regulators of yeast V-ATPase proton transport; AID 504577; S. cerevisiae, pHLuorin cytosolic pH fluorescence; 350,000 tested, 0.37% active; response, % at 10 µM; in the data active means response mostly above about 7.3%, no sharp cut-off; inactive means mostly below about 5.4%; further: actives read high
# PERK inh = human PERK inhibition, primary cell-based screen | CHO PERK-DD fusion, SEAP luminescence translation reporter | inhibition, % at 5.6 µM | 220,000 tested, 0.17% active | AID 1416;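 active means inhibition above the mean inhibition of all tested compounds plus 3 SD, set separately per screening campaign, cut at about 2.9% in these data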;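 further: PERK kinase domain activated by AP20187 dimerizer at 100 nM; 0% = DMSO with dimerizer and 100% = rapamycin at 8.4 µM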
# Yeast superoxide = caloric restriction mimetics inhibiting age-related superoxide in yeast. S. cerevisiae aged cells, superoxide DHE fluorescence; active compounds read low. superoxide response (% of plate mean), % at 10 µM. 330,000 tested, 0.18% active. AID 2690;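 active means superoxide response under a set limit, about three screen SD below normal, cut at about 65% in these data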;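 further: yeast aged for seven days with compound at 30 °C before DHE staining; 100% = average MFI of all compound-treated wells on the plate with controls excluded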
# V-ATPase pH SP = yeast V-ATPase proton transport regulation | shares compounds with V-ATPase pH | S. cerevisiae pHLuorin cytosolic pH | response, % at 10 µM | 980 tested, 2% active | AID 602197; in the data active means response above about 24%;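 further: plate controls were vehicle wells for no effect and positive control wells for full effect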
# Numbers without * were called inactive; i = inactive; x = no result shown.
SMILES,NALP3 yeast inh,Rce1 inhib,NALP1 inh,V-ATPase pH,PERK inh,Yeast superoxide,V-ATPase pH SP
COc1ccccc1NC(=O)c1c(Nc2ccccc2C)sc(C(=O)Nc2cccc(Cl)c2)c1N,8.1,i,44.7,11.7*,-0.3,113.7,-1.9
O=C(Nc1c2c(nn1-c1ccccc1)CS(=O)(=O)C2)c1ccc(Br)o1,x,x,x,1.0,x,x,x
CSc1nc(N)c(C(=O)N(c2ccccc2)c2ccccc2)s1,x,x,x,-1.4,x,x,x
O=c1nc(-c2ccccc2)c2cc(SC(F)F)ccc2[nH]1,17.8,i,-38.7,0.6,x,97.4,x
O=c1c(-c2ccccc2)cocc1-c1ccccc1,x,x,x,2.7,x,x,x
CC(C)(C)OC(=O)NCC(=O)NNC(=O)C(C(=O)OCc1ccccc1)c1ccccc1 (stereo unspecified),-0.5,x,x,8.8*,x,96.8,-0.7
N#Cc1ccccc1NC(=O)CN1CCOCC1,-10.4,i,-8.5,-3.5,x,100.1,x
CNC(=O)c1ccc(Nc2nnc(-c3ccc(O)cc3)c3ccccc23)cc1,-6.1,i,8.8,-0.1,x,105.4,x
CCOC(=O)Cn1c(=O)cc(C)c2ccccc21,9.1,i,-11.5,-6.0,1.0,97.5,-0.6
COc1ccc(NC(=O)COC(=O)c2ccc(S(=O)(=O)N(C)c3ccccc3OC)cc2)cc1OC,-4.2,i,-1.3,8.1,0.2,73.9,-0.4
CCOC(=O)C(=O)c1cn(C2OCC(OC(C)=O)C(OC(C)=O)C2OC(C)=O)c2ccccc12 (stereo unspecified),12.2,i,31.7,13.9*,0.8,103.7,-5.7
Cc1cccc(/C=C/C(=O)c2ccc(N3CCOCC3)cc2)c1,12.2,i,22.0,x,-0.8,107.9,x
CCOC(=O)C(CCCOc1ccc(C)cc1)C(=O)OCC,23.2,i,0.8,9.6*,-0.4,101.4,-6.5
Cc1noc(C)c1C(=O)OCC(=O)Nc1ncc(Cl)c(C)c1Cl,11.6,x,x,10.9*,x,104.7,0.8
O=C(Oc1ccc2ccc(=O)oc2c1)c1cccs1,17.6,i,8.9,25.3*,0.0,99.2,0.6
Cc1ccc(S(=O)(=O)N2C[C@H]3N(C(=O)OC(C)C)N(C(=O)OC(C)C)C[C@H](OC(=O)NCC4CCCCC4)[C@@]3(O)C2)cc1,x,x,x,0.1,x,x,x
COc1cccc(/C(N)=N/OC(=O)Cc2ccccc2[N+](=O)[O-])c1,3.9,i,4.2,13.8*,0.8,83.6,-0.2
COc1ccc(CNS(=O)(=O)c2ccc(C3CNC(=O)C3)cc2)cc1 (stereo unspecified),-1.3,i,0.7,11.8*,0.0,93.8,2.5
COc1cc(/C=N/NC2=NC(C)(C)Cc3ccccc32)cc(OC)c1OC,7.5,i,-1.2,8.2*,-0.5,90.0,2.2
O=C(C1CCCCC1)N1CCC(CO)(Cc2ccccc2Cl)CC1,26.1,x,-9.0,8.6*,-0.1,89.7,2.0
CN1C(=O)N(C)C2(c3ccccc3)Nn3c(s/c(=C/c4ccccc4)c3=O)=NC12c1ccccc1 (stereo unspecified),-3.7,i,-0.9,23.2*,-0.1,96.6,-0.5
COCCOC(=O)c1c(NC(=O)CNCc2ccco2)sc(C(N)=O)c1C,8.4,i,-1.5,10.3*,0.5,108.2,-1.8
O=C(/C=C/c1cccc([N+](=O)[O-])c1)OCC(=O)N1CCN(C(=O)c2ccco2)CC1,14.6,x,x,12.4*,x,95.7,2.6
COc1ccc([C@H]2C[C@H](n3cc(COC(=O)c4ccccc4)nn3)[C@@H](O)CN2Cc2cccs2)cc1,x,x,x,1.0,x,x,x
O=C(O)CCC(=O)NCCn1c(-c2ccccc2)csc1=Nc1ccccc1,8.1,i,1.4,0.0,-0.7,123.0,x
SMILES,NALP3 yeast inh,Rce1 inhib,NALP1 inh,V-ATPase pH,PERK inh,Yeast superoxide,V-ATPase pH SP
C[C@H](O)[C@@H]1C(=O)N2CCc3ccc(-c4ccccc4)cc3[C@@H]2C[C@@H]1N(C)C(=O)c1ccco1,x,x,x,-0.8,x,x,x
Cc1ccc(-c2nc3c(c(=O)[nH]c(=O)n3CC(C)C)n2CC(C)C)cc1[N+](=O)[O-],15.5,i,-8.0,1.8,-1.0,93.8,x
O=C(Nc1ccc(F)cc1)Nc1cc(S(=O)(=O)N2CCOCC2)ccc1N1CCCC1,2.9,i,0.0,8.6*,1.8,96.1,-3.2
Cc1cc(N2CCN(c3ccccn3)CC2)n2nc(C)nc2n1,-2.8,i,x,8.4*,0.2,108.1,0.5
COc1ccccc1N1CCN(S(=O)(=O)CCNC(=O)c2cccs2)CC1,x,x,x,-0.2,x,x,x
COc1ncnc2c1ncn2CCCNC1CCN(Cc2ccccc2)CC1,x,x,x,1.5,x,x,x
COC(=O)c1ccc(CSc2ccccc2NC(=S)Nc2cccc(C(F)(F)F)c2)o1,x,x,x,1.1,x,x,x
CCOC(=O)c1nc2ccccc2c(C)c1C,24.9,i,x,4.1,-0.5,101.9,2.2
C#CCOCCOCCOCCNc1nc(N2CCN(C(=O)[C@H](CCC(=O)O)n3cc(CN)nn3)CC2)nc(N2CCN(C(=O)[C@H](CCCCN)n3cc([C@@H](N)CC(N)=O)nn3)CC2)n1,1.0,x,x,7.9*,x,98.0,-2.2
CC(=O)Nc1ccc2c(c1)c1ccccc1n2C(C)=O,1.1,i,13.6,2.1,0.0,104.2,x
C[C@@]12CCC3[C@@](CCC4[C@@]3(C)CCC[C@@]4(C)C(=O)Nc3ccc(Cl)cc3)(CC1=O)C2 (stereo partly specified),32.8,x,x,1.8,x,104.7,x
Cc1ccc(S(=O)(=O)N(C)C)cc1NC(=O)CN1C(=O)NC2(CCc3ccccc32)C1=O (stereo unspecified),x,x,x,1.1,x,x,x
CCCCn1c(=O)[nH]c(=O)c2c1nc(-c1ccc(C)c([N+](=O)[O-])c1)n2CC,17.5,i,-8.2,9.9*,1.3,105.2,-0.4
Cc1ccc(/C=C/C(=O)c2ccc(N3CCOCC3)cc2)s1,37.0,x,17.0,10.1*,0.2,115.7,-1.0
CCOC(=O)N=Nc1c(O)n(CC)c2ccccc12,-2.5,i,40.0,-3.5,1.1,97.4,-1.8
O=C(COC(=O)CCC(=O)c1ccc(F)cc1)NCCc1ccccc1,16.8,x,x,0.6,x,111.0,-5.8
CCn1nnc(NC(=O)c2ccc(-c3ccc(Cl)cc3)o2)n1,3.5,i,43.5,7.1*,0.6,91.2,1.7
Nc1ncnc2c1ncn2[C@@H]1O[C@H](CNCc2ccc(-n3cccn3)cc2)[C@@H](O)[C@H]1O,-3.8,x,x,0.2,x,94.5,x
COc1ccc(CNC(C)CCc2ccccc2)cc1 (stereo unspecified),24.3,i,x,-1.1,x,102.1,x
O[C@@H]1CN(C2CCN(Cc3ccccc3)CC2)CC[C@H]1N1CCCCCC1,x,x,x,10.6*,x,x,0.0
O=C(c1ccc([N+](=O)[O-])o1)N1CCN(c2nc3ccc(F)cc3s2)CC1,24.1,i,x,66.8*,x,94.1,40.5*
CC(CN1CCCCC1)OC(=O)CCc1ccccc1 (stereo unspecified),7.5,i,-7.8,9.8*,0.0,96.1,5.6
